Source: PubChem BioAssay
Most compounds without a hit are left out; they make up all but 18% or so of the library.
TDP1 cell noCPT = qHTS for Inhibitors of human tyrosyl-DNA phosphodiesterase 1 (TDP1): qHTS in cells in absence of CPT | DT40 Tdp1-/- hTDP1 cells, no CPT, ATP luminescence, 48 h | Potency, µM (series often up to 46.2 µM), for inactives: at the highest dose activity change, negative = growth inhibition, hits mostly inhibitors | 420,000 compounds, 15% hits | AID 686978, 2013; note: potency is the fitted concentration of half-maximal effect; % is set by controls: 0 for no effect and ±100 for the full control effect; nearly all actives have a fitted effect of over 55% in size
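Chicken DT40 Tdp1-/- cells complemented with human TDP1, screened without camptothecin (DMSO vehicle only), 400 cells/well. Compounds pin-transferred, cells incubated at 37 °C for at least 48 hr. Growth read as ATP-dependent luminescence (CellTiter-Glo, 30 min at RT).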
TDP1 inh = TDP1 (human) enzyme inhibition; Q9NUW8; recombinant TDP1, AlphaScreen DNA substrate cleavage; Potency, µM (highest dose often 130 µM), without a hit: at the top dose activity change, negative = inhibition, hits mostly inhibitors; 350,000 compounds, 0.28% hits; AID 485290; note: potency is the fitted concentration of half-maximal effect; % is set by controls: 0 for no effect and ±100 for the full control effect; nearly all actives have a fitted effect of over 40% in size
Target sequence (Q9NUW8 whole entry, looked up): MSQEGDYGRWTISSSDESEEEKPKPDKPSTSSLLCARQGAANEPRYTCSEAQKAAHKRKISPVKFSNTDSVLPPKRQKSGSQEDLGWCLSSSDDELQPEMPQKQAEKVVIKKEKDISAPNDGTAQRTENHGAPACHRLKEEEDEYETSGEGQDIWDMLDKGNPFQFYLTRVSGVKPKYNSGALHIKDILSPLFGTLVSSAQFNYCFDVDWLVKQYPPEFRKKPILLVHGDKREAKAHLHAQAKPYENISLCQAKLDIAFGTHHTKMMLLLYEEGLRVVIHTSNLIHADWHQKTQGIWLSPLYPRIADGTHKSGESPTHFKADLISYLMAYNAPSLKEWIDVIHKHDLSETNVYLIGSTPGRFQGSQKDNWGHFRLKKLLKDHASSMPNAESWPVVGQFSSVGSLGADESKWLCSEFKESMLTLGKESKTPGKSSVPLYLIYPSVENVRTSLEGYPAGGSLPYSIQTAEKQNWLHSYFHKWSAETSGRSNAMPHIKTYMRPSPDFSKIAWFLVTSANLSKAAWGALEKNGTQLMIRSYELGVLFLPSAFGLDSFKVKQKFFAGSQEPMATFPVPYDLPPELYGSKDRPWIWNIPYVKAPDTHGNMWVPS
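Signal: AlphaScreen proximity between streptavidin donor and anti-FITC acceptor beads on intact substrate. Reaction: Tdp1 1 nM, substrate 15 nM final, 5 min RT after 15 min compound preincubation.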
IL-1B inflam inh = inhibitors of inflammasome signaling (IL-1 beta secretion); 360,000 compounds, 4.7% hits; activity change, % at 57.5 µM; AID 743279; THP-1 LPS/ATP IL-1B secretion, AlphaLISA, 16 h; stronger effect = lower value; in the data active = activity change below about -50%; inconclusive = mostly about -30% to -49%; note: % is set by controls: 0 for no effect and ±100 for the full control effect
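THP-1 cells pretreated 1 hr with compounds (up to 57.5 uM final), then stimulated with LPS (250 ng/mL final) plus ATP (1.25 mM final); secreted IL-1B measured by AlphaLISA after 16 hr, decreased signal indicating inhibition.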
TGFb SMAD3 inh = blocks TGF-b signaling; Potency, µM (doses to about 46.1 µM), for inactives: at the top dose activity, negative = inhibition, usual class: inhibitors; 410,000 compounds, 1.2% hits; HepG2 CAGA-GFP TGF-b/SMAD3 reporter, GFP fluorescence, 18 h; TGF-beta stimulated, 500 pg/mL final; note: potency is the fitted concentration of half-maximal effect; % is set by controls: 0 for no effect and ±100 for the full control effect; nearly all actives have a fitted effect of over 65% in size
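Smad-responsive CAGA-GFP expression was quantified in HEPG2 cells exposed to compounds and 500 pg/mL final TGF-beta for 18 h at 37 degrees C; unstimulated wells defined full inhibition.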
TDP1 cell CPT = growth inhibition of DT40 Tdp1-/-;hTDP1 cells with camptothecin (screen for TDP1 inhibitors) | AID 686979 | Potency, µM (doses to about 46.2 µM), for inactives: top-dose activity change, negative = growth inhibition, actives largely listed as inhibitors | 420,000 compounds, 12% hits | chicken DT40 Tdp1-/-;hTDP1 cells + 20 nM CPT, ATP luminescence, 48 h; note: potency is the fitted concentration of half-maximal effect; % is set by controls: 0 for no effect and ±100 for the full control effect; nearly all actives have a fitted effect of over 55% in size
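Chicken DT40 Tdp1-/- cells complemented with human TDP1, 400 cells/well, exposed to compounds plus 20 nM camptothecin for at least 48 h at 37 C; viability read as ATP content by CellTiter-Glo luminescence.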
HepG2 tox = kills HepG2 cells in TGF-b inhibitor counter-screen; HepG2 CAGA-GFP viability, ATP luminescence, 18 h; Potency, µM (series often up to 46.1 µM), for the others: at the top dose activity change, negative = cytotoxicity, usual class: cytotoxic; 410,000 compounds, 0.76% hits; AID 588856; note: potency is the fitted concentration of half-maximal effect
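HepG2 CAGA-GFP cells (1000/well, DMEM with 1% FBS) received compound, then TGF-beta at 500 pg/mL final, and were incubated 18 hours at 37 degrees C. Viability was read by CellTiter-Glo luminescence. Media-only wells were set as complete cell-killing and DMSO as no toxicity.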
* = called active by the depositor; u = inconclusive; x = no result shown; [ ] = another dose, or the depositor's remark. Unless noted, calls come from the whole dose curve; as a rule, active = well fitted curve in the direction sought with a large enough effect; inconclusive = small, poorly fitted or top-dose-only effect, or another doubt; inactive = no such curve, though single readings can be large; an effect the other way counts as inactive or inconclusive.

SMILES | TDP1 cell noCPT | TDP1 inh | IL-1B inflam inh | TGFb SMAD3 inh | TDP1 cell CPT | HepG2 tox
CCOC(=O)c1ccc(NC(=O)C(CC)Sc2nc3ccncc3[nH]2)cc1 (stereo not given) | -35% | 8% | x | -9% | u | -18%
COc1ccc(N2CCN(CCNC(=O)Nc3ccc([N+](=O)[O-])cc3OC)CC2)cc1 | 23µM* | x | -18 | 0% | 29µM* | -12%
Clc1ccc(CSc2nnc(NC3=NCCCCC3)s2)cc1 | 10µM* | 3% | -4 | u | u | -31%
COc1ccc(S(=O)(=O)Nc2cccc3c2O[C@H](CN(C)C(=O)Nc2ccc4c(c2)OCO4)[C@@H](C)CN([C@H](C)CO)C3=O)cc1 | -14% | 4% | 3 | -7% | -16% | -2%
COC(=O)c1cccc(C(=O)N2CCc3c(C(=O)OC)c(OCc4ccccn4)cc(=O)n3CC2)c1 | -13% | x | x | x | -3% | x
Cc1cccc(C)c1NC(=O)c1cc2sccc2n1Cc1ccc(F)cc1 | u | 4% | x | -27% | u | -43%
Cc1cc(C)nc(SCCn2c(N(C)Cc3ccccc3)nc3c2c(=O)n(C)c(=O)n3C)n1 | u | 1% | 20 | -12% | u | 4%
COc1ccc(/C=C/c2nc(C#N)c(NC3CCCCC3)o2)cc1OC | 21µM* | 7% | x | u | 21µM* | -15%
CCOc1ccccc1NS(=O)(=O)c1cc2[nH]c(=O)c(=O)[nH]c2cc1C | -27% | 0% | x | 0% | 3% | -14%
CC(C)N(C(=O)[C@H]1C[C@H](CC(=O)NCCCN(C)C)C(=O)N2CCc3c([nH]c4ccc(Cl)cc34)[C@]12C)C(C)C | 15µM* | 1%[56.1 µM] | -25 | u | u | -73%
Cc1ccc(NC(=O)CCS(=O)(=O)c2ccc3nc(C)sc3c2)c(C)c1 | -7% | 5% | x | -11% | -12% | -22%
CCc1nnc(NC(=O)c2sc3nc4cc(C)ccc4cc3c2N)s1 | 2.9µM* | u | 0 | 18% | 2.6µM* | 1%
CC(C)C(=O)N1CCCC1(C)C(=O)Nc1ccc(F)cc1 (stereo not given) | -6% | x | -16 | -12% | -7% | -16%
CCC[C@@H](CNC)NC[C@H](Cc1ccccc1)NCCCCc1ccccc1 | 12µM* | x | -70* | u | 9.2µM* | -123%
Cc1ccc(NC(=O)C2C(c3ccccc3)C=CC(c3ccccc3)C2C(=O)O)cc1 (stereo not given) | 21µM* | -11% | 18 | -8% | 29µM* | -18%
CN(C)S(=O)(=O)c1ccc(Cl)c(NC(=O)CN2CCN(Cc3ccc4c(c3)OCO4)CC2)c1 | 21µM* | 7% | 15 | u | u | -24%
O=C(Nc1ccc(Cl)c(S(=O)(=O)N2CCOCC2)c1)c1cc2ccccc2oc1=O | u | 2% | 7 | -3% | u | 0%
COc1cc(C)nc(N2CCCC(C(=O)Nc3cccc(Cl)c3C)C2)n1 (stereo not given) | u | -10% | 16 | 2% | 23µM* | 0%
COc1ccc(Cn2c(=O)n(Cc3ccco3)c(=O)c3oc4ccccc4c32)cc1 | 23µM* | 5% | x | -14% | u | -10%
COc1ccccc1CN1CCCC(n2cc(C(=O)N3CCCCC3)nn2)C1 (stereo not given) | -8% | x | x | x | 6%[9.04 µM] | x
COC(=O)CC1C(C)(C)C(OC(C)=O)C2[C@H](OC(C)=O)[C@]34O[C@]2(O)[C@]1(C)C3CC[C@]1(C)C4=CC(=O)OC1c1ccoc1 (stereo not given in full) | 16µM* | 10% | x | x | u | x
O=c1ccn([C@@H]2O[C@H](CNCc3c(OCc4ccccc4F)ccc4ccccc34)[C@@H](O)[C@H]2O)c(=O)[nH]1 | u | x | -58* | u | 16µM* | -22%
c1ccc(OCc2nn3c(Cn4nnc5ccccc54)nnc3s2)cc1 | 21µM* | -5% | -5 | -19% | 16µM* | -10%
CCN(CC)S(=O)(=O)c1cc(-c2nnc(Nc3ccc(OC)c(C(N)=O)c3)c3ccccc23)ccc1C | u | 0%[12.3 µM] | x | -23% | 18µM* | -25%
O=[N+]([O-])c1ccc(COc2cccc(CN3CCOCC3)c2)cc1 | 23µM* | x | -15 | 1% | 18µM* | -25%
SMILES | TDP1 cell noCPT | TDP1 inh | IL-1B inflam inh | TGFb SMAD3 inh | TDP1 cell CPT | HepG2 tox
CC(C)NC(=O)c1ccc(CN2CCC(Cc3ccccc3)CC2)cc1 | -14% | x | -16 | 6% | -3% | 4%
COc1ccc(C(CNC(=O)c2ccc(-c3ccccc3Cl)o2)N2CCCC2)cc1 (stereo not given) | 4.1µM* | x | -11 | u | 5.2µM* | 11µM*
COc1ccc(NC(=O)c2cc(C3CCCCN3S(=O)(=O)c3cccs3)on2)c(C)c1 (stereo not given) | 23µM* | x | 10 | -1% | u | -15%
COc1ccc(S(=O)(=O)N2CCN(C(=O)c3sccc3-c3ccccc3)CC2)cc1 | 21µM* | -10%[0.505 µM] | 3 | u | 15µM* | -4%
CCC(C)NCCOc1ccc(Br)cc1 (stereo not given) | -30% | -4% | 12 | -2% | -14% | -16%
CCOC(=O)C1=CC[C@@H](c2ccc(OC)cc2)N(S(=O)(=O)c2ccc(C)cc2)[C@H]1CC | 18µM* | x | -7 | u | 15µM* | -9%
O=S(=O)(c1nccs1)N1CCN(c2nc(-c3cccs3)nc3ccccc23)CC1 | 11µM* | 0% | x | x | u | x
COc1cc(Cl)c(CNC[C@H]2O[C@@H](n3cnc4c(N)ncnc43)[C@H](O)[C@@H]2O)c(Cl)c1O | -24% | 0%[56.1 µM] | 37 | 0% | -3% | 1%
Cc1ccc2c(Cl)cc(Cl)c(OCC(=O)Nc3cc(S(=O)(=O)N(C)C)ccc3C)c2n1 | 15µM* | 8% | u | -11% | 23µM* | -24%
CC(=O)c1ccc(N2CCN(C(=O)c3ccc(Cn4c(=O)[nH]c5ccccc5c4=O)cc3)CC2)cc1 | 16µM* | 4% | x | -2% | 10µM* | -37%
Cc1cc(N=Cc2c(O)n(-c3ccc4c(c3)OCO4)c(=O)c3ccccc23)ccn1 | 18µM* | 3% | u | u | 18µM* | -65%
COc1ccccc1N1CCN(C(=O)c2cc(CC(C)C)on2)CC1 | u | 7% | x | -1% | u | -15%
CCOC(=O)c1c(NC(=O)c2cccs2)sc2c1CC(C)(C)OC2 | 26µM* | x | u | -22% | u | 0.1µM*
CCN(CC)S(=O)(=O)c1cccc(C(=O)NCCc2ccccc2)c1 | u | x | 22 | 26% | u | -11%
